# From PubChem BioAssay (NCATS)
# Inconclusive results are not listed. Entries that show only a call come without a potency. Active and inactive are the calls of the source. Unless noted, calls follow the shape of the dose curve; as a rule, active = well fitted curve in the direction sought with a large enough effect; inconclusive = small, poorly fitted or top-dose-only effect, or another doubt; inactive = no such curve, though single readings can be large; an effect the other way counts as inactive or inconclusive.
# Key:
# [1] = Confirmatory screen NINDS Rhodamine qHTS for Zika virus inhibitors (AID 1347161); also: nearly all actives have a fitted effect of over 60% in size; also: potency is read from the fitted curve at half-maximal effect
# Summary of the method: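 qHTS dose-response: 25 nM linked protease, pH 8.0 Tris/Tween buffer, cpd titration, 15 min RT preinc, 1.5 microM Rhod110 peptide, 15 min reaction (~15% conversion), Ex480/Em540; 4-parameter Hill fit.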
# [2] = U-118MG Cancer Cell Toxicity qHTS against the NCATS CANVASS Library (AID 1347351); also: potency is read from the fitted curve at half-maximal effect
# Summary of the method: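 Following a 4 h pre-incubation of 1000 seeded cells, compounds were pinned in an 11-pnt dilution series and left for 72 h; viability then came from CellTiter-Glo.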
# [3] = UWB1.289-WTBRCA1 Cancer Cell Toxicity qHTS against the NCATS CANVASS Library (AID 1347354)
# Summary of the method: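 Using an ATP-based luminescent reagent after three days of treatment, toxicity is scored across an eleven-concentration range in wells holding 1000 cells each.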
# [4] = KB-3-1 Cancer Cell Toxicity qHTS against the NCATS CANVASS Library (AID 1347366); also: nearly all actives have a fitted effect of over 75% in size; also: potency is read from the fitted curve at half-maximal effect
# Summary of the method: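 Cytotoxicity toward KB-3-1 cells (500/well, DMEM + 10% FBS) was scored by CellTiter-Glo luminescence following 72 hr exposure at 37C, with bortezomib titrated as control.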
# [5] = Vero-766 cells viability qHTS against the NCATS CANVASS Library: Counterscreen for Zika virus inhibition assay (AID 1347394); also: nearly all actives have a fitted effect of over 60% in size; also: potency is read from the fitted curve at half-maximal effect
# Summary of the method: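 Counterscreen for toxicity: Vero 766 cells exposed 72 h to an 11-point compound series, viability by CellTiter-Glo.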
# [6] = Viability qHTS for inhibitors of the SERCaMP assay screened against the NCATS CANVASS Library (AID 1347400); also: nearly all actives have a fitted effect of over 70% in size; also: potency is read from the fitted curve at half-maximal effect
# Summary of the method: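 Measures loss of viability in SERCaMP reporter SH-SY5Y cells treated for 48 h with compounds; luminescent ATP detection by CellTiter-Glo.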
# [7] = Redox Reaction Profiling qHTS: Assay Interference Panel against the NCATS CANVASS Library (AID 1347401); also: potency is read from the fitted curve at half-maximal effect
# Summary of the method: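 Quantitative HTS over an 11-point series was run in HEPES pH 7.3 with 50 mM NaCl, 200 uM DTT and 5 uM resazurin. Initial and 15-min resorufin fluorescence readings were taken.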
# [8] = system: Zika virus NS2B-NS3 protease (linked construct); assay: Primary screen NINDS Rhodamine qHTS for Zika virus inhibitors (AID 1347160); also: nearly all actives have a fitted effect of over 55% in size; also: potency is read from the fitted curve at half-maximal effect
# Summary of the method: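 Enzyme (25 nM, linked NS2B-NS3) was preincubated 15 min with compound in 10 mM Tris-HCl pH 8.0, 0.01% Tween 20. Rhodamine110 substrate (1.5 microM) was then added and fluorescence read at start and after 15 min.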
# [9] = G06 Cancer Cell Toxicity qHTS against the NCATS CANVASS Library (AID 1347368); also: nearly all actives have a fitted effect of over 60% in size; also: potency is read from the fitted curve at half-maximal effect
# Summary of the method: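 Quantitative HTS in G06 cells (dog glioma): 72 hr treatment, 11 concentrations, then ATP-based luminescent viability readout; bortezomib 0.1 nM–4.6 uM final as reference.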
# [10] = Secretion counterscreen for inhibitors of the SERCaMP assay screened against the NCATS CANVASS Library (AID 1347390);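 also: light from luciferase secreted into medium read as a measure of general secretion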; also: potency is read from the fitted curve at half-maximal effect
# Summary of the method: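 Natural products are titrated in an 11-point series up to 77 uM onto SH-SY5Y-GLuc STOP cells for 20 h. Secreted reporter activity is measured as coelenterazine-driven luminescence, with Brefeldin A on each plate.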
# [11] = system: Zika virus NS2B-NS3 protease (linked); assay: 384 well plate NINDS AMC confirmatory qHTS for Zika virus inhibitors (AID 1347163); also: potency is read from the fitted curve at half-maximal effect; nearly all actives have a fitted effect of over 50% in size
# Summary of the method: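 Enzyme (5, 30 or 60 nM final) first met test compounds for ~15 min. The AMC-tagged peptide Ac-VKTGKR-AMC followed at 30 microM. Fluorescence was then recorded at 25 min and scaled against no-enzyme and no-inhibitor wells.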
# [12] = system: Zika virus NS2B-NS3 protease (linked construct); assay: 384 well plate NINDS Rhodamine confirmatory qHTS for Zika virus inhibitors (AID 1347164); also: top concentration of the series differs between compounds; nearly all actives have a fitted effect of over 65% in size
# Summary of the method: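 Cleavage of Ac-LKRR-Rhodamine 110 (10 microM final) by linked protease (final 5, 30 or 60 nM) was followed as fluorescence at 485/538 nm after 25 min, room temperature, dark. Compounds preincubated ~15 min.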
# [13] = qHTS to identify inhibitors of the type 1 interferon - major histocompatibility complex class I in skeletal muscle: primary screen against the NCATS Mechanism Interrogation Plate v5.0 (MIPE) Libary (AID 1347411); also: nearly all actives have a fitted effect of over 65% in size
# Summary of the method: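 IFN-beta-driven (4 ng/ml) HLA-B-HiBit expression in CRISPR-tagged C25cl48 myoblasts; compounds 11-pt, 1:3, max 46 uM, 24 hr exposure; lytic NanoLuc complementation luminescence.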
# [14] = NCATS anti-infectives library activity on the primary C. elegans qHTS viability assay (AID 1745855; calls by dose curve)
# Summary of the method: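 Titration-based screen in worms: eggs hatched overnight in M9, L1 larvae fed TOP10 capsules in S medium with compound, incubated 21 °C for 7 days; fluorescent objects gated by size and intensity at days 0, 3 and 7.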
smiles,measurement,setting,value
CCOC(=O)c1ccc(CN(Cc2ccc(Br)cc2)S(=O)(=O)c2cccc(C(F)(F)F)c2)cc1,Potency,[1],inactive
CC(CCC[C@]1(C)C(=O)C=C[C@@]23C[C@]4(C)O[C@@H](C[C@@H]4[C@H]2O)C31)C(=O)O (some centres undefined),Potency,[2],inactive
same,Potency,[3],inactive
same,Potency,[4],inactive
same,Potency,[5],inactive
same,Potency,[6],inactive
same,Potency,[7],inactive
COC(=O)C1=C[C@]23C[C@@H](C)CC[C@@H]2[C@@]2(C)CC[C@@H](C(C)C)[C@@](O)(O3)[C@@H]12,Potency,[8],44 µM (active)
same,Potency,[2],inactive
same,Potency,[4],inactive
same,Potency,[9],inactive
same,Potency,[10],inactive
same,Potency,[5],inactive
same,Potency,[7],inactive
COc1c(O)cc2c(c1O)C(=O)c1c(coc1C)C2=O,Potency,[8],9.84 µM (active)
same,Potency,[3],inactive
same,Potency,[4],inactive
same,Potency,[10],inactive
same,Potency,[5],inactive
same,Potency,[6],inactive
CC(C)=CCC/C(C)=C/Cc1cc([C@@H]2CC(=O)c3c(cc(O)c(CC=C(C)C)c3O)O2)ccc1O,Potency,[8],6.97 µM (active)
same,Potency,[9],inactive
same,Potency,[5],inactive
same,Potency,[6],inactive
same,Potency,[7],inactive
C/C(=C\[C@H](C)C(=O)C[C@H](O)CC1CC(=O)NC(=O)C1)[C@@H]1OC(=O)CCCC/C=C/C[C@@H](O)[C@@H]1C,Potency,[8],inactive
same,Potency,[4],14.8 µM (active)
same,Potency,[9],2.64 µM (active)
same,Potency,[10],12.2 µM (active)
same,Potency,[7],inactive
CC1c2cccc(O)c2C(O)=C2C(=O)C3(O)C(O)=C(C(N)=O)C(=O)C(N(C)C)C3C(O)C21 (centres undefined),Potency,[11],282 µM (active)
same,Potency,[12],inactive
same,Potency,[13],inactive
C/C=C/C(=O)C1(O)CC2CC(C(=O)O)CC(C)C2C1C1=C2C(=O)NC(=O)C2=C(CCCCC)C(C)O1 (centres undefined),Potency,[8],49.3 µM (active)
same,Potency,[9],11.8 µM (active)
same,Potency,[5],inactive
O=C(OC[C@H]1O[C@@H](OC(=O)c2cc(O)c(O)c(O)c2)[C@H](OC(=O)c2cc(O)c(O)c(O)c2)[C@@H](OC(=O)c2cc(O)c(O)c(O)c2)[C@@H]1OC(=O)c1cc(O)c(O)c(O)c1)c1cc(O)c(O)c(O)c1,Potency,[8],0.877 µM (active)
same,Potency,[9],23.5 µM (active)
same,Potency,[10],inactive
same,Potency,[7],24.1 µM (active)
same,Potency,[14],inactive
CCCCc1nn2c(=O)cc(COC(=O)c3ccc(NC(=O)c4ccccc4Cl)cc3)nc2s1,Potency,[1],44.7 µM (active)
CC[C@H](O)CCCCC[C@@H]1NC(=O)[C@H]2CCCCN2C(=O)[C@H]([C@H](C)CC)NC(=O)[C@H](Cc2cn(OC)c3ccccc23)NC1=O,Potency,[8],15.6 µM (active)
same,Potency,[2],13.3 µM (active)
same,Potency,[3],inactive
same,Potency,[10],inactive
same,Potency,[5],6.6 µM (active)
same,Potency,[6],inactive
C=C[C@](Cl)(CBr)CCC=C(C)C,Potency,[8],inactive
same,Potency,[2],inactive
same,Potency,[3],inactive
same,Potency,[4],inactive
same,Potency,[10],inactive
same,Potency,[6],inactive
C/C(=C\[C@H](C)C(=O)CCCC1CC(=O)NC(=O)C1)[C@@H]1OC(=O)/C=C/CC/C=C/[C@H](O)[C@@H](O)[C@@H]1C,Potency,[8],49.3 µM (active)
same,Potency,[9],0.372 µM (active)
same,Potency,[10],2.72 µM (active)
same,Potency,[5],inactive
same,Potency,[7],24.1 µM (active)
CO[C@H]1/C=C/CCCCC(=O)O[C@@H](/C(C)=C/[C@H](C)C(=O)C[C@H](O)CC2CC(=O)NC(=O)C2)[C@@H](C)C1,Potency,[8],49.3 µM (active)
same,Potency,[5],inactive
C/C(=C\[C@H](C)C(=O)/C=C/CC1CC(=O)NC(=O)C1)[C@@H]1OC(=O)/C=C/CC/C=C/C[C@@H](O)[C@@H]1C,Potency,[8],31.1 µM (active)
same,Potency,[4],11.8 µM (active)
same,Potency,[9],1.05 µM (active)
same,Potency,[10],10.8 µM (active)
same,Potency,[5],inactive
CC[C@@H]1C[C@@]2(CC)OC(=O)[C@@]3(CC)[C@H](CC)[C@@H]1[C@@H]23,Potency,[2],inactive
same,Potency,[3],inactive
same,Potency,[4],inactive
same,Potency,[9],inactive
same,Potency,[6],6.04 µM (active)
COc1cc([C@@H]2c3cc4c(cc3C[C@@]3(O[C@@H]5O[C@H](CO)[C@@H](O)[C@H](O)[C@H]5O)COC(=O)[C@H]23)OCO4)cc(OC)c1OC,Potency,[8],44 µM (active)
same,Potency,[4],0.0372 µM (active)
COC(=O)c1cccc2oc(-c3cccc4oc(-c5c(C)cccc5O)nc34)nc12,Potency,[2],inactive
same,Potency,[4],inactive
same,Potency,[10],inactive
same,Potency,[6],inactive
same,Potency,[7],inactive
C/C=C(/CO)C(=O)O[C@@H]1[C@H](O)[C@@H](C(=O)OC)O[C@@H]2C[C@H]3OC(n4cnc5c(N)ncnc54)[C@H](OC)[C@H]3O[C@@]12O (some centres undefined),Potency,[3],inactive
same,Potency,[4],inactive
same,Potency,[10],inactive
same,Potency,[5],inactive
same,Potency,[6],inactive
CC(C)=CCC[C@]1(C)[C@H]2CC(=O)[C@@]3(CO3)[C@@H]1C2,Potency,[4],inactive
same,Potency,[6],inactive
C[C@@]12CCC[C@@](C)(C(=O)OP(=O)(O)OC[C@H]3O[C@@H](n4cnc5c(N)ncnc54)[C@H](O)[C@@H]3O)[C@H]1C[C@@H](O)[C@@]13C[C@@H](CC[C@@H]21)[C@](C)(O)C3,Potency,[2],inactive
same,Potency,[10],inactive
C=C[C@@]1(C)CC[C@@H]([C@H](C)C(C)=O)O1,Potency,[2],inactive
same,Potency,[4],inactive
same,Potency,[5],inactive
same,Potency,[6],inactive
COC(=O)[C@@]12Oc3cccc(O)c3C(O)=C1C(=O)C[C@H](C)[C@H]2O,Potency,[3],inactive
same,Potency,[4],inactive
same,Potency,[9],inactive
same,Potency,[5],inactive
same,Potency,[7],inactive
CC1(C)CC[C@]2(CO)CC[C@]3(C)C(=CCC4[C@@]5(C)CC[C@H](O)C(C)(C)C5CC[C@]43C)C2C1 (some centres undefined),Potency,[2],inactive
same,Potency,[3],inactive
same,Potency,[4],inactive
same,Potency,[9],inactive
same,Potency,[5],inactive
same,Potency,[7],inactive
C/C=C/[C@H]1[C@H]2C(=O)c3c(O)c(C)c(O)c(C)c3[C@]1(C(=O)O)C(=O)C=C2C,Potency,[9],inactive
same,Potency,[10],inactive
